Test results from PubChem BioAssay (NCATS).
Inconclusive results are not listed. Calls of active or inactive are those of the source. Calls come from the whole dose curve; as a rule, active = well fitted inhibition curve with a large enough effect; inconclusive = small, poorly fitted or top-dose-only effect; inactive = flat fitted curve, though single readings scatter.

Columns and labels:
Experiment in all cases: Cytotoxic Profiling of Annotated Libraries Using Quantitative High-Throughput Screening (AID 1296008); note: nearly all actives have a fitted effect of over 60% in size
Conditions in all cases: Five cell lines viability, CellTiter-Glo ATP luminescence, 48-72 h; max response: stronger effect = lower value
CRL-7250 = normal cell line; test system: CRL-7250
How it was run: (§1)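 Cytotoxicity was measured as CellTiter-Glo ATP luminescence, read after 10 min at room temperature. Compound treatment of the cells lasted 48 or 72 hr at 37 degrees Celsius in a qHTS format.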

HEK293 = test system: HEK293
How it was run: as §1

HaCat = test system: HaCat
How it was run: as §1

KB-3-1 = test system: KB-3-1
How it was run: as §1

NIH3T3 = test system: NIH3T3
How it was run: as §1

Measured: max response
% is set by controls: 0 for no effect and ±100 for the full control effect.

CC(C)C1(O)NC(=O)C(CC2(O)c3ccccc3N3C(=O)C(C)(C)NC32)n2c1nc1ccccc1c2=O (stereo not given)
inactive: CRL-7250 | HEK293 | HaCat -2.62% | KB-3-1 | NIH3T3 -5.54%

O=C(C[C@@H]1C(C(=O)O)=CO[C@@H](O[C@@H]2O[C@H](CO)[C@@H](O)[C@H](O)[C@H]2O)/C1=C\CO)OCCc1ccc(O)cc1
inactive: CRL-7250 1.31% | HEK293 1.44% | HaCat -0.66% | KB-3-1 | NIH3T3

CC(=O)OC/C(=C/C(=O)O)CC[C@@H]1C(CO)=CC[C@@H]2C(C)(C)CCC[C@@]12C
inactive: CRL-7250 1.35% | HEK293 1.68% | HaCat | KB-3-1 | NIH3T3 -1.93%

COC(=O)[C@]1(Cc2ccc(O)c(CC=C(C)C)c2)OC(=O)C(O)=C1c1ccc(O)cc1
inactive: CRL-7250 1.22% | HEK293 3.25% | HaCat | KB-3-1 | NIH3T3 0.954%

CC(C)N(CCCNC(=O)Nc1ccc(C(C)(C)C)cc1)C[C@H]1O[C@@H](n2ccc3c(N)ncnc32)[C@H](O)[C@@H]1O
inactive: CRL-7250 1.45% | HEK293 -23.8% | HaCat | KB-3-1 -3.09% | NIH3T3 -13.2%

CC1(C)CCC[C@]2(C)C1CC=C(CO)[C@H]2CC/C(=C/CO)CO (stereo not given in full)
inactive: CRL-7250 -11.4% | HEK293 -9.82% | HaCat | KB-3-1 -0.734% | NIH3T3 1.71%

COC(=O)[C@]1(C)CCC[C@@]2(C)C(=O)CC[C@H]3C(=O)C=C(CC[C@@H]21)C3O (stereo not given in full)
inactive: CRL-7250 -8.93% | HEK293 -5.09% | HaCat | KB-3-1 -0.869% | NIH3T3 1.41%

CC(=O)OC1CC2(C)C(CCC(C)C23Cc2c(O)cc4c(c2O3)CNC4=O)C(C)(C)C1O (stereo not given)
inactive: CRL-7250 -8.86% | HEK293 | HaCat -6.41% | KB-3-1 | NIH3T3 -10.8%

CC1=C(CCC(C)O[C@@H]2O[C@H](CO)[C@@H](O)[C@H](O)[C@H]2O)C(C)(C)CC(O)C1 (stereo not given in full)
inactive: CRL-7250 -1.39% | HEK293 1.2% | HaCat -0.421% | KB-3-1 1.93% | NIH3T3

C=C1CCC2[C@@](C)(C(=O)O)CCC[C@@]2(C)[C@@H]1CCc1ccoc1 (stereo not given in full)
inactive: CRL-7250 -7.76% | HEK293 -0.447% | HaCat -0.12% | KB-3-1 -3.34% | NIH3T3

CC1=C2C(=O)C=C(CO[C@@H]3O[C@H](CO)[C@@H](O)[C@H](O)[C@H]3O)[C@@H]2[C@H]2OC(=O)[C@H](C)[C@@H]2CC1
inactive: CRL-7250 -4.79% | HEK293 3.74% | HaCat 4.93% | KB-3-1 0.664% | NIH3T3

O=C(/C=C/c1ccc(O)c(O)c1)OC[C@H]1O[C@@H](OC2CCCCC2O)[C@H](O)[C@@H](O)[C@@H]1O (stereo not given in full)
inactive: CRL-7250 | HEK293 -0.405% | HaCat | KB-3-1 1.68% | NIH3T3

N=C(N)c1ccc2nc(-c3cc(CC(=O)NC(CC(=O)O)C(=O)O)cc(-c4cc(S(N)(=O)=O)ccc4O)c3O)[nH]c2c1 (stereo not given)
inactive: CRL-7250 -1.88% | HEK293 1.8% | HaCat | KB-3-1 | NIH3T3 -8.69%

Cc1cc(-c2nncc3c(C(C)(C)C)c(OCc4ncnn4C)nn23)no1
inactive: CRL-7250 | HEK293 -4.36% | HaCat | KB-3-1 6.49% | NIH3T3 1.34%

COc1cc(CCCO)ccc1O[C@@H]1O[C@H](CO)[C@@H](O)[C@H](O)[C@H]1O
inactive: CRL-7250 | HEK293 0.679% | HaCat | KB-3-1 | NIH3T3 -1.2%

Cc1cccc(NC(=O)CN2CCC(c3ccccn3)CC2)c1
inactive: CRL-7250 | HEK293 -3.86% | HaCat | KB-3-1 -2.52% | NIH3T3 4.5%

O=C(/C=C/C=C/c1ccc2c(c1)OCO2)N1CCCCC1
inactive: CRL-7250 | HEK293 3% | HaCat 0.66% | KB-3-1 3.15% | NIH3T3

C=C1[C@H]2CCC3[C@]4(C)CCC[C@@](C)(C(=O)O)C4CC[C@]3(C2)[C@H]1OC(C)=O (stereo not given in full)
inactive: CRL-7250 -1.83% | HEK293 3.77% | HaCat | KB-3-1 | NIH3T3

O=C(O)[C@H]1Cc2ccccc2CN1
inactive: CRL-7250 1.62% | HEK293 4.72% | HaCat | KB-3-1 0.759% | NIH3T3 4.47%

CC(=O)O[C@@H]1C[C@@H](C)[C@](O)(CCC2=CC(=O)OC2)[C@@]2(C)CCCC(C)(C)C12 (stereo not given in full)
inactive: CRL-7250 | HEK293 -5.82% | HaCat | KB-3-1 9.64% | NIH3T3 2.01%
